Source: PubChem BioAssay (Tox21)
Results filed as inconclusive are left out. Calls of active or inactive are those of the source. Unless noted, calls follow the shape of the full dose curve.

Legend:
[1] = Nuclear factor erythroid 2-related factor 2/antioxidant responsive element (Nrf2/ARE) small molecule agonists: qHTS cell viability counter screen in human keratinocytes (AID 1919968; active = well fitted curve in the direction sought with a large enough effect in the repeat runs; an effect the other way counts as inactive or inconclusive; also: nearly all actives have a fitted effect of over 55% in size)
How it was run: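 Measured as CellTiter-Fluor fluorescence, this readout tracks cytotoxicity in the same wells as the ARE-luciferase screen. HaCaT reporter cells (1,500/well) received compounds after a 5 h pre-incubation and were exposed for 23 h.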

[2] = Nuclear factor erythroid 2-related factor 2/antioxidant responsive element (Nrf2/ARE) small molecule agonists: luciferase reporter gene qHTS assay in human keratinocytes (AID 1919969); also: nearly all actives have a fitted effect of over 35% in size
[3] = target: Gonadotropin-releasing hormone receptor (Homo sapiens) (UniProt P30968); assay: Human gonadotropin-releasing hormone receptor (GnRHR) small molecule agonists, calcium flux assay in GnRHR-HEK293 cells (AID 1920063); also: nearly all actives have a fitted effect of over 35% in size
Gonadotropin-releasing hormone receptor (Homo sapiens), sequence (P30968 whole entry, looked up): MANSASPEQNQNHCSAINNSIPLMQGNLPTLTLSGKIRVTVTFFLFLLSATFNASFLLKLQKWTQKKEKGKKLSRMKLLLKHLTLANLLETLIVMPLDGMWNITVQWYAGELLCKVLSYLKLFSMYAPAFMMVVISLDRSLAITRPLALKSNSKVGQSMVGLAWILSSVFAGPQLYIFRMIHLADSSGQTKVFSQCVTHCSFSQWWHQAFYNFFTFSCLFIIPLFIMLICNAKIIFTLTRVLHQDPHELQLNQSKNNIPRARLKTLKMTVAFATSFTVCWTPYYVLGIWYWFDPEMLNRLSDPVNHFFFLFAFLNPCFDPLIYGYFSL
How it was run: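 Fluorescence kinetics (480 nm excitation, 540 nm emission; 3 min, 1 s steps) report calcium mobilisation in human GnRHR-HEK293 cells in agonist mode. Dye incubation: 1 h, 37 C.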

[4] = target: KiSS-1 receptor (Homo sapiens) (UniProt Q969F8); assay: Human kisspeptin (KISS1R) small molecule agonists, calcium flux assay in KISS1R-HEK293 cells (AID 1920064; active = well fitted curve in the direction sought with a large enough effect in the repeat runs; an effect the other way counts as inactive or inconclusive)
KiSS-1 receptor (Homo sapiens), sequence (Q969F8 whole entry, looked up): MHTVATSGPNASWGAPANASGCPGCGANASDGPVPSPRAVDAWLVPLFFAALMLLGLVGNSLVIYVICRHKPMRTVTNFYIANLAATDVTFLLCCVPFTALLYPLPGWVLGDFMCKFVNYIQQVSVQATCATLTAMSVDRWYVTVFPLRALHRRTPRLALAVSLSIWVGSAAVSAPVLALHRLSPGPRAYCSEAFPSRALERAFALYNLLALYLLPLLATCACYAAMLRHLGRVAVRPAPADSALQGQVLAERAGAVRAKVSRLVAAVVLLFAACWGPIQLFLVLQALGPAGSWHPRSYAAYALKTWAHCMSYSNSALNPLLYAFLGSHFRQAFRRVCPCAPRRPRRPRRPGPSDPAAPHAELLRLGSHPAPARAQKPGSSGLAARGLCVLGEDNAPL
How it was run: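 Measures KISS1R agonism through calcium-sensitive dye fluorescence in stably transfected HEK293 cells, read for 3 min after pin-tool compound delivery; 15-point titrations in triplicate.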

[5] = G protein-coupled receptor (GPCR) small molecule agonists, calcium flux assay: HEK293 wild type cell line counter screen (AID 1920065)
How it was run: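 Readout: fluorescence at 480 nm excitation/540 nm emission, sampled at 1 s intervals for 3 min. Cells had been cultured 18 h, then dye-loaded 1 h at 37 C before compound or ATP addition.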

[6] = p53 small molecule agonists, cell-based qHTS assay with human liver microsomes: qHTS cell viability counter screen (AID 1963579); also: nearly all actives have a fitted effect of over 45% in size
How it was run: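 After the 460/530 nm beta-lactamase read, CellTiter-Glo was added to the same wells and luminescence measured after 30 min at room temperature, giving viability of p53RE-bla cells treated 16 h with compounds plus microsomes and NADPH.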

[7] = p53 small molecule agonists, cell-based qHTS assay with rat liver microsomes: qHTS cell viability counter screen (AID 1963580); also: nearly all actives have a fitted effect of over 45% in size
How it was run: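 HCT-116 p53RE-bla, 4,000 cells/well, 5 h pre-incubation; cpd + rat liver microsomes 0.5 mg/mL + NADPH 0.5 mg/mL (final); 16 h, 37 C; CellTiter-Glo, 30 min RT; luminescence.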

[8] = p53 small molecule agonists, cell-based qHTS assay: qHTS cell viability counter screen (AID 1963581); also: nearly all actives have a fitted effect of over 45% in size
How it was run: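 In the same plates used for the p53 bla reporter, HCT-116 cells given compounds for 16 h at 37 C received CellTiter-Glo; luminescence was recorded 30 min later at room temperature.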

[9] = target: 5-hydroxytryptamine receptor 2A (Homo sapiens) (UniProt P28223); assay: 5-hydroxytryptamine receptor 2A (HTR2A) small molecule agonists, cell-based qHTS assay (AID 1963587); also: nearly all actives have a fitted effect of over 30% in size
5-hydroxytryptamine receptor 2A (Homo sapiens), sequence (P28223 whole entry, looked up): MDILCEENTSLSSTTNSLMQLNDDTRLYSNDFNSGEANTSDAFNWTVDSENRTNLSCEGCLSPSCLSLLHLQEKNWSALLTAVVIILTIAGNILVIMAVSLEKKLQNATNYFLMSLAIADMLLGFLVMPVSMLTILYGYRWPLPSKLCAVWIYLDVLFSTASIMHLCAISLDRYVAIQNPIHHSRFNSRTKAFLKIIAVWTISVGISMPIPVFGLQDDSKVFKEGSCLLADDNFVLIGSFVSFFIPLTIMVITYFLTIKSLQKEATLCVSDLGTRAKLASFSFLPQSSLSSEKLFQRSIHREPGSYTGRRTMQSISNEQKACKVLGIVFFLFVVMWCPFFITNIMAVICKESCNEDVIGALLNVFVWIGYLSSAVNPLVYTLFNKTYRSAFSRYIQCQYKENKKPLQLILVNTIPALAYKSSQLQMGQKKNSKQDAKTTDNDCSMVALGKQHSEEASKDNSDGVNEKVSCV
How it was run: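 Kinetic calcium-flux fluorescence (2 min, 1 sec intervals) after compound addition in agonist mode. HTR2A-CHO cells were cultured 18 h, then dye-loaded 1 h at 37 C.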

[10] = target: Muscarinic acetylcholine receptor M1 (Homo sapiens) (UniProt P11229); assay: Cholinergic receptor muscarinic 1 (CHRM1) small molecule antagonists, cell-based qHTS assay (AID 1963588); also: nearly all actives have a fitted effect of over 40% in size
Muscarinic acetylcholine receptor M1 (Homo sapiens), sequence (P11229 whole entry, looked up): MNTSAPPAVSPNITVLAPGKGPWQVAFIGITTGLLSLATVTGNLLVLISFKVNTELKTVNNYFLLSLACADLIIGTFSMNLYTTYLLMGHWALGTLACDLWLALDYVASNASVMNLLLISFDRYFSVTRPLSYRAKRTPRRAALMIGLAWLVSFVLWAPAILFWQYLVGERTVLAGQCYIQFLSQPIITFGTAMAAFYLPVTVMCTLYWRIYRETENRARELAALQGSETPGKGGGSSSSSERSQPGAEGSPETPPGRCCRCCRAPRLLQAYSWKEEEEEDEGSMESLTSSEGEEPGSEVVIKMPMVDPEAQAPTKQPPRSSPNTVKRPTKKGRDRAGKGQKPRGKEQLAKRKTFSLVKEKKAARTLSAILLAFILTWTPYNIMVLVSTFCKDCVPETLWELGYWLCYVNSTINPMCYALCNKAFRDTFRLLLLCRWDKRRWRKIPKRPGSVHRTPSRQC
How it was run: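 CHRM1-CHO calcium-flux assay, antagonist mode. Cells were seeded 18 h, dye-loaded 1 h at 37 C and given compound for 5 min at RT, then acetylcholine was added at 50nM. FDSS fluorescence was read 3 min; 15 concentrations, three runs.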

[11] = target: Muscarinic acetylcholine receptor M1 (Homo sapiens) (UniProt P11229); assay: Cholinergic receptor muscarinic 1 (CHRM1) small molecule agonists, cell-based qHTS assay (AID 1963589); also: nearly all actives have a fitted effect of over 35% in size
How it was run: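 Each compound was tested at 15 concentrations across three independent runs on dye-loaded CHO cells stably expressing human CHRM1, reading intracellular calcium fluorescence kinetically at 1 sec intervals.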

[12] = cAMP Responsive Elements (CRE) small molecule agonists, cell-based qHTS assay (AID 1963590)
How it was run: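 Cell line: CRE-bla HEK 293T; medium DMEM/10% dialyzed FBS/0.1 mM NEAA/1 mM pyruvate/25 mM HEPES; 3 h compound exposure; beta-lactamase FRET readout after 2 h substrate loading at RT.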

[13] = cAMP Responsive Elements (CRE) small molecule antagonists, cell-based qHTS assay (AID 1963591; active = well fitted inhibition curve with a large enough effect in the signal ratio in the repeat runs, not every such curve was filed as active; the % refers to the signal ratio)
How it was run: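 Inhibition of NKH477-driven (0.25 uM final) CRE-beta-lactamase signal in HEK293T cells, 3 h compound exposure at 37 °C, detected by FRET substrate fluorescence.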

[14] = target: Beta-2 adrenergic receptor (Homo sapiens) (UniProt P07550); assay: Adrenergic beta2 receptor (ADRB2) small molecule antagonists, cell-based qHTS assay (AID 1963592); also: series mostly up to about 92 µM; nearly all actives have a fitted effect of over 50% in size
Beta-2 adrenergic receptor (Homo sapiens), sequence (P07550 whole entry, looked up): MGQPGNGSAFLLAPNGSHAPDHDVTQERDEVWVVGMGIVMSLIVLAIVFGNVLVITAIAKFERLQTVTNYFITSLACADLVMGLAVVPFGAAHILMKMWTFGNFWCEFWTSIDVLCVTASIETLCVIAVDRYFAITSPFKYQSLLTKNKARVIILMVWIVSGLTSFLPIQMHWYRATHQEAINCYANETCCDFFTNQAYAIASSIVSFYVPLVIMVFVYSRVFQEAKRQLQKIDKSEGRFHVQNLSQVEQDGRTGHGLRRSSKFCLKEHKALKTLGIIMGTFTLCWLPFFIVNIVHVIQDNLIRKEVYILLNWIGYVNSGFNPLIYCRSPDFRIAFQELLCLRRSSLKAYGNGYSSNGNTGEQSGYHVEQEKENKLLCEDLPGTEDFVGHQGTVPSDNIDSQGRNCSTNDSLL
How it was run: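 Cells (CHO, stable ADRB2 overexpression) incubated 18-20hr at 37C; compounds added from DMSO; agonist mix (1nM isoproterenol, 100uM IBMX, 25uM Ro-20-1724) added; 0.5hr RT; d2-cAMP and anti-cAMP-cryptate added; 1hr RT; 665/615 nm read.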

[15] = target: Beta-2 adrenergic receptor (Homo sapiens) (UniProt P07550); assay: Adrenergic beta2 receptor (ADRB2) small molecule agonists, cell-based qHTS assay (AID 1963593);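 also: CHO cells stably overexpressing human ADRB2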
How it was run: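 CHO cells stably over-expressing ADRB2 were plated overnight at 37C, then dosed with compounds plus a stimulation mix containing 100uM IBMX and 25uM Ro-20-1724 for 0.5hr at room temperature. cAMP was measured by HTRF competition, 1hr.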

[16] = target: D(2) dopamine receptor (Homo sapiens) (UniProt P14416); assay: Dopamine D2 receptor (DRD2) small molecule agonists, cell-based qHTS assay (AID 1963594); also: nearly all actives have a fitted effect of over 35% in size
D(2) dopamine receptor (Homo sapiens), sequence (P14416 whole entry, looked up): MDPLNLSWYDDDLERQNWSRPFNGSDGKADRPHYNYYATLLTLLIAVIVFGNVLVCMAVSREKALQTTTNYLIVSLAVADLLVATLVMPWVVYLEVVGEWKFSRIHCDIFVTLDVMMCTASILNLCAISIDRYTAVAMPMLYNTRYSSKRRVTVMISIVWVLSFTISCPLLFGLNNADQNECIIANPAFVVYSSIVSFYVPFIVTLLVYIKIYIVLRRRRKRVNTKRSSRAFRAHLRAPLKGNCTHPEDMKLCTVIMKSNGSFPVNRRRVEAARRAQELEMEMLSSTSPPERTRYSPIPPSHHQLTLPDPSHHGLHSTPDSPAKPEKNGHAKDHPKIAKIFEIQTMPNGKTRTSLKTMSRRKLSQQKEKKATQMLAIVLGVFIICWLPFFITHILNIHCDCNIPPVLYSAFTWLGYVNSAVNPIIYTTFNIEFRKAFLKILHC
How it was run: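 cAMP accumulation in DRD2-HEK293 cells measured by HTRF after 1 h detection; compounds added 10 min before NKH477 (200nM […]) forskolin-analogue stimulation, 30 min at room temperature, with Ro20-1724 present at 0.1 mM final.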

[17] = target: D(2) dopamine receptor (Homo sapiens) (UniProt P14416); assay: Dopamine D2 receptor (DRD2) small molecule antagonists, cell-based qHTS assay (AID 1963595; active = well fitted inhibition curve with a large enough effect in the signal ratio in the repeat runs, with a control signal flat; the % refers to the signal ratio)
How it was run: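 In this cell-based antagonist screen, compounds act for 10 min at room temperature before a 30 min challenge with 12 nM quinpirole and 200 nM NKH477. cAMP is quantified by HTRF competition in DRD2-HEK293 cells containing 0.1 mM Ro20-1724.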

[18] = target: 5-hydroxytryptamine receptor 2A (Homo sapiens) (UniProt P28223); assay: 5-hydroxytryptamine receptor 2A (HTR2A) small molecule antagonists, cell-based qHTS assay (AID 1963586); also: nearly all actives have a fitted effect of over 45% in size
How it was run: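 Antagonist-mode intracellular calcium assay: DOI (4 nM) added after 5 min compound pre-incubation at room temperature to dye-loaded HTR2A-CHO cells. Fluorescence followed for 3 min, sampled every second.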

Measured: Potency

O=C(O)CNC(=O)c1ccccc1
not listed: [18]
inactive: all other assays above

Cc1ccccc1OCC(=O)O
not listed: [18]
inactive: all other assays above

CC(C)OC(=O)c1ccccc1C(=O)OC(C)C
not listed: [15] | [18]
inactive: all other assays above

CC[C@@]1(c2ccccc2)NC(=O)N(C)C1=O
not listed: [9] | [10] | [15]
inactive: all other assays above

CCC(C)(C)OC
not listed: [13] | [18]
inactive: all other assays above

CCCCCCCC/C=C\CCCCCCCC(=O)OCC
not listed: [9] | [15]
inactive: all other assays above

C=CCCC(=O)O
not listed: [9] | [14]
inactive: all other assays above

O=C(O)/C=C/c1ccc(O)c(O)c1
not listed: [14] | [18]
inactive: all other assays above

C=Cc1ccc(C=C)cc1
not listed: [15] | [18]
inactive: all other assays above

O=C1[C@@H]2[C@H]3CC[C@H](C3)[C@@H]2C(=O)N1CCCCN1CCN(c2ncccn2)CC1
not listed: [9] | [16] | [17] | [18]
inactive: all other assays above

CCCOC(=O)CC
not listed: [9] | [15] | [18]
inactive: all other assays above

O=C1c2ccccc2C(=O)c2cc(S(=O)(=O)O)ccc21
not listed: [18]
inactive: all other assays above

COC(=O)C1=C(C)NC(C)=C(C(=O)OC(C)C)C1c1cccc2nonc12 (configuration not stated)
not listed: [14] | [15] | [18]
inactive: all other assays above

CC[N+](CC)(CC(=O)Nc1c(C)cccc1C)Cc1ccccc1 (tested in a mixture with another compound)
not listed: [9] | [14] | [15]
inactive: all other assays above

O=c1cc(O)c(Cl)c[nH]1
not listed: [15] | [18]
inactive: all other assays above

NCCc1ccn[nH]1
not listed: [18]
inactive: all other assays above

COC(=O)[C@@H]1CC2=CC(=O)CC[C@]2(C)[C@@]23O[C@@H]2C[C@@]2(C)[C@@H](CC[C@@]24CCC(=O)O4)[C@H]13
not listed: [17] | [18]
inactive: all other assays above

COc1cc(Cl)c(OC)cc1N
not listed: [9] | [10] | [13] | [14] | [15]
inactive: all other assays above

CC(C)(C)CC(C)(C)N
not listed: [9] | [15]
inactive: all other assays above

O=C=NCC1CCCC(CN=C=O)C1 (configuration not stated)
not listed: [9] | [10] | [15]
inactive: all other assays above

CCC1Nc2cc(Cl)c(S(N)(=O)=O)cc2S(=O)(=O)N1 (configuration not stated)
not listed: [14] | [18]
inactive: all other assays above

CCNC(=O)/C=C/c1cccc(Br)c1
not listed: [11] | [18]
inactive: all other assays above

CCOCCn1c(N2CCCN(C)CC2)nc2ccccc21
not listed: [10] | [13] | [18]
inactive: all other assays above

CC1CCN(CCCC(=O)c2ccc(F)cc2)CC1
not listed: [10] | [17] | [18]
inactive: all other assays above

NC(Cc1c[nH]c2ccccc12)C(=O)O (configuration not stated)
not listed: [15] | [18]
inactive: all other assays above

CO/N=C(/C(=O)N[C@@H]1C(=O)N2C(C(=O)[O-])=C(C[n+]3ccn4ncccc43)CS[C@H]12)c1nsc(N)n1
not listed: [15] | [18]
inactive: all other assays above

O=C(O)c1ccc2cc(C(=O)O)ccc2c1
not listed: [18]
inactive: all other assays above

COC(=O)CSc1cc(N=c2sc(=O)n3n2CCCC3)c(F)cc1Cl
not listed: [9] | [11] | [12] | [13] | [15] | [16]
inactive: all other assays above
